High-throughput results from PubChem.
Most compounds without a hit are left out; they make up all but 6.3% or so of the library.
NADH enzymes: inhibition of NAD/NADH coupling enzymes, library profiling; coupled PK/LDH NADH assays, four targets; IC50, µM (doses to about 10 µM), for the others: top-dose inhibition; actives 0.02% (n = 65,000); AID 774;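 active = single-dose screening hits from any of four coupled enzyme assays that gave an IC50 when retested across doses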;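 note: the DPM-DC format reads NADH fluorescence rather than 340 nm absorbance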
Spn MK inh: inhibitors of Streptococcus pneumoniae mevalonate kinase; purified MK, PK/LDH-coupled NADH absorbance 340 nm; actives 0.48% (n = 65,000); inhibition, % at 10 µM;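 active = ranked among the strongest by inhibition in the single 10 µM screen, a fixed top-ranked set picked for dose follow-up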
DPM-DC inhibit: blocks S. pneumoniae diphosphomevalonate decarboxylase | purified DPM-DC, PK/LDH coupled NADH fluorescence | calls only at 10 µM | actives 0.49% (n = 65,000);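 active = the 320 compounds with the highest percent inhibition in the single-dose primary screen, excluding strongly autofluorescent ones, cut at about 32% in these data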;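 note: kinetic rate of NADH fluorescence loss reporting ADP formed by the decarboxylase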
Spn PMK inh: S. pneumoniae PMK inhibition; purified PMK, PK/LDH-coupled NADH absorbance 340 nm; inhibition, % at 10 µM; actives 0.49% (n = 65,000); AID 539;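 active = top-ranked compounds by inhibition in the single 10 µM screen, taking a fixed number of the strongest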;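 note: 0% = full reaction with DMSO carrier and 100% = background rate without enzyme reaction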
A340 absorber: compounds absorbing at 340 nm. compound absorbance at 340 nm, fold over control. fold change at 10 µM. 65,000 tested, under 10 active. AID 708;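 active = at 10 µM dose, initial 340 nm absorbance at least 2 fold that of control wells; inactive = change under 2 fold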;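 note: initial absorbance extrapolated from kinetic A340 decline of NADH oxidation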
Fluor 339 460: intrinsic fluorescence of library compounds, ex339/em460 – biochemical, MLSMR library, data from DPM-DC assay, artefact control, profiling panel | compound autofluorescence, ex339/em460 nm, NADH buffer; stronger effect = higher value; 1 = no-compound wells, NADH background | fluorescence fold increase at 10 µM | actives 5.5% (n = 65,000) | AID 709;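 active = at 10 µM, mean starting fluorescence two-fold or more over control wells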;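 note: signal is the first read of a kinetic run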
The depositor's hits bear a star; i = inactive; / = no result given; + = active, no number.

SMILES	NADH enzymes	Spn MK inh	DPM-DC inhibit	Spn PMK inh	A340 absorber	Fluor 339 460
Cc1nn(Cc2ccccc2)c2c1C(c1ccco1)C(C#N)=C(N)O2 (stereo not given)	8.0%	15.0	i	9.0	1.1	1.03
COCCNc1oc(-c2ccc(F)cc2)nc1C#N	3.0%	0.0	/	5.0	1.05	2.36*
Cc1nn(C)c(C)c1CN(C)C(=O)c1cc2nc(-c3ccco3)cc(C(F)(F)F)n2n1	8.0%	1.0	i	14.0	1.13	2.54*
CCCCCCc1ccc(OCC(=O)O)cc1OCC(=O)O	1.0%	3.0	i	0.0	1.03	1.07
CCN(CCCNC(=O)CN(C)S(=O)(=O)c1ccc2c(c1)CCC(=O)N2)c1cccc(C)c1	5.0%	8.0	i	6.0	1.02	1.1
CCN(CC)C(=O)C1CCCN(Cc2ccc(OC)c(C)c2C)C1 (stereo not given)	19.0%	56.0*	i	0.0	1.06	1.16
Cc1nn(-c2ccccc2)c2sc(C(=O)N3CCOCC3)cc12	1.0%	3.0	i	7.0	1.01	1.07
CS(=O)(=O)N(CC(=O)Nc1cccc(F)c1)Cc1ccccc1	3.0%	10.0	i	3.0	0.98	1.01
CCC(C)(C)NC(=O)C(c1ccccc1F)N(Cc1ccco1)C(=O)c1csnn1 (stereo not given)	13.0%	0.0	i	38.0*	1.05	1.06
N=c1c(C(=O)NCc2ccc(F)cc2)cc2c(=O)n3ccccc3nc2n1CC1CCCO1 (stereo not given)	7.0%	5.0	/	9.0	1.04	3.86*
CCC(C)(C)NC(=O)CN(C(=O)c1snc(C(N)=O)c1N)c1ccc2c(c1)OCO2	4.0%	0.0	i	0.0	1.04	1.08
COc1ccc(N2C(C)=CS/C2=C(/C#N)c2nnc(N3CCOCC3)n2-c2ccccc2)cc1	72.0%	78.0*	+	74.0*	1.22	1.15
Cc1ccc2oc(=O)c3cnn(CC(=O)N4CCCc5ccccc54)c3c2c1	5.0%	5.0	i	3.0	0.97	1
CCN(CC)c1ccc2c(c1)oc(=O)c1c(Cl)cc(=O)oc12	9.0%	8.0	i	1.0	1.05	1.74
COc1ccccc1C(=O)NCCc1nc2ccccc2n1C	9.0%	+	i	0.0	1.01	1.01
COC(=O)c1ccc(C(=O)OC)c(NC(=O)c2oc(C)nc2C)c1	5.0%	10.0	i	5.0	1.04	1.75
CCN(CC)CCCN1C(=O)C(=O)/C(=C(/O)c2ccc(OC)c(Cl)c2)C1c1ccco1 (stereo not given)	6.0%	11.0	i	7.0	1.08	1.32
Cc1ccc2[nH]c3c(c2c1)CCc1cn[nH]c1-3	6.0%	3.0	i	12.0	0.99	1.84
Cc1nn(-c2ccccc2)c(N2CCCC2)c1/C=N/n1cnc2scc(-c3ccccc3)c2c1=O	2.0%	0.0	i	5.0	1.07	3.49*
COc1ccc(-c2nc3cc(NC(=O)Cc4ccc(OC)c(OC)c4)ccc3o2)cc1	5.0%	0.0	/	15.0	0.98	2.59*
CCN(CC)C(=O)c1cn(CC)c(=O)c2cc(OC)c(OC)cc12	3.0%	8.0	i	0.0	1.04	1.12
O=C(Nc1nnc(CCN2CCOCC2)s1)C1CCCCC1	7.0%	11.0	i	9.0	1.02	1.12
Cc1ccc(C2C3=C(CC(C)(C)CC3=O)Nc3[nH]c(=S)[nH]c(=O)c32)cc1 (stereo not given)	12.0%	13.0	i	18.0	1.06	1.13
Cc1oc2c(O)c(O)ccc2c(=O)c1-c1cnn(-c2ccccc2)c1	3.0%	8.0	i	1.0	1.06	1.07
CCOC(=O)Cc1csc(NC(=O)c2ccc(Br)s2)n1	7.0%	8.0	i	6.0	1.08	1.08
Cc1cccc(N(C)S(=O)(=O)c2ccc3[nH]cc(C(=O)N4CCOCC4)c(=O)c3c2)c1	6.0%	5.0	i	0.0	1.11	2.04*
Cc1cccn2c(=O)c(C=NCc3ccccc3)c(NCCO)nc12	16.0%	12.0	i	9.0	1.08	3.62*
CC1=C2C(CCS2(=O)=O)CC2(C1)C(=O)OC(C)(C)OC2=O (stereo not given)	4.0%	8.0	i	4.0	0.98	1.05
CCOC(=O)COc1ccc2c3c(c(=O)oc2c1C)CCC3	9.0%	0.0	i	6.0	1.09	2.26*
CNC(=O)N(C1=NCC(C)(C)S1)c1ccc(F)c(Cl)c1	8.0%	11.0	i	14.0	1.08	1.11
